A549 viability: Nrf2 qHTS screen for inhibitors: counterscreen for cytotoxicity | A549 ARE-Fluc cells, CellTiter-Fluor viability, 18-24 h | Potency, µM (highest dose often 46 µM), inactives show at the top dose activity change, negative = cytotoxicity, actives largely listed as inhibitors | 390,000 tested, 0.16% active | AID 504648, 2011; note: % is set by controls: 0 for no effect and ±100 for the full control effect
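A549 ARE-Fluc cells in 5% FBS OPTI-MEM, 5000 cells/well, rested 2 h then exposed to compounds in concentration-response for 18-24 h at 37 °C. Viability by CellTiter-Fluor fluorescence (Ex 405/Em 525) after 30 min; luciferase luminescence (BugLite, 15 min, RT) read afterwards.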
TGFb SMAD3 inh: qHTS for Inhibitors of TGF-b; 410,000 tested, 1.2% active; AID 588855, 2011; Potency, µM (titrated, usually from 46.1 µM), for the others: at the highest dose activity, negative = inhibition, hits mostly inhibitors; HepG2 CAGA-GFP TGF-b/SMAD3 reporter, GFP fluorescence, 18 h; TGF-beta stimulated, 500 pg/mL final; note: % is set by controls: 0 for no effect and ±100 for the full control effect; nearly all actives have a fitted effect of over 65% in size
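First, reporter cells (HEPG2 CAGA-GFP) rested 2 h at 37 degrees C. Next, compounds were pinned in and TGF-beta added to 500 pg/mL final. After 18 h, GFP was imaged per cell and summed per well.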
Nrf2 block: Nrf2 qHTS screen for inhibitors; A549 ARE-Fluc reporter, luciferase luminescence, 18-24 h; Potency, µM (titrated, usually from 46 µM), for inactives: at the highest dose activity change, negative = inhibition, hits mostly inhibitors; 360,000 tested, 2.1% active; AID 504444, 2011; note: % is set by controls: 0 for no effect and ±100 for the full control effect; nearly all actives have a fitted effect of over 60% in size
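Quantitative HTS in A549 cells stably bearing an antioxidant response element-firefly luciferase construct. Inhibition of Nrf2-driven transcription was scored by luminescence after 18-24 h of compound exposure at 37 °C.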
S2 tox: Viability Counterscreen for Primary qHTS for Inhibitors of ATXN expression | S2 cells (HEK-293 line with an ATXN2-luciferase reporter) viability, CellTiter-Fluor protease fluorescence, 24 h | Potency, µM (highest dose often 56.7 µM), most hits filed as cytotoxic | 400,000 tested, 0.49% active | AID 651635, 2014; note: nearly all actives have a fitted effect of over 40% in size
HepG2 tox: qHTS for Inhibitors of TGF-b: Cytotox Counterscreen; Potency, µM (top dose mostly 46.1 µM), for inactives: at the highest dose activity change, negative = cytotoxicity, hits mostly cytotoxic; HepG2 CAGA-GFP viability, ATP luminescence, 18 h; 410,000 tested, 0.76% active
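HepG2 CAGA-GFP cells (1000/well, DMEM with 1% FBS) received compound, then TGF-beta at 500 pg/mL final, and were incubated 18 hours at 37 degrees C. Viability was read by CellTiter-Glo luminescence. Media-only wells were set as complete cell-killing and DMSO as no toxicity.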
ATXN2 expr inh: Primary qHTS for Inhibitors of ATXN expression; HEK-293 ATXN2-luciferase reporter, luminescence, 24 h; Potency, µM (series often up to 57 µM), for inactives: top-dose activity change, negative = inhibition, hits mostly inhibitors; 360,000 tested, 0.72% active; note: % is set by controls: 0 for no effect and ±100 for the full control effect; nearly all actives have a fitted effect of over 55% in size
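qHTS (up to 57 uM final) was run with 24 h compound exposure of reporter cells at 37 °C. Each well was multiplexed: SteadyGlo luminescence measured ATXN2-luciferase expression after a fluorogenic Gly-Phe-AFC viability readout (25 uM final).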
Numbers without * were called inactive; i = inactive; ? = inconclusive; · = no result shown; ! = not confirmed by another sample; [ ] = another dose, or the depositor's remark. This is a sample that favours compounds with a hit; in the whole collection about 3.8% have one here. Calls come from the whole dose curve; as a rule, active = well fitted curve in the direction sought with a large enough effect; inconclusive = small, poorly fitted or top-dose-only effect, or another doubt; inactive = no such curve, though single readings can be large; an effect the other way counts as inactive or inconclusive. Potency is the fitted concentration of half-maximal effect.

SMILES	A549 viability	TGFb SMAD3 inh	Nrf2 block	S2 tox	HepG2 tox	ATXN2 expr inh
CC(=O)c1cccc(NC(=O)C2CCN(S(=O)(=O)c3ccc4c(c3)oc(=O)n4C)CC2)c1	2%	-10%	8%	i	-33%	-5%
CCn1cc2nc(SCc3cccc(C(F)(F)F)c3)n(Cc3ccc(OC)cc3)c(=O)c2n1	-20%	?	23µM*	i	-28%	-26%
CNC(=O)O/N=C/C(C)(C)S(C)=O (configuration not stated)	·	-3%	·	·	-5%	·
CN(C(=O)CSc1nc2ccc(NC(=O)COc3ccc(Cl)cc3)cc2s1)c1ccccc1	-18%	-24%	15µM*	?	-23%	?
COc1ccc(NC(=O)Cn2c(=O)oc3cc(S(=O)(=O)N4CCC(C)CC4)ccc32)c(OC)c1	-2%	13µM*	?	·	-30%	·
CSc1ccccc1NC(=O)CN(C)CC(=O)c1[nH]c(C)c(C(C)=O)c1C	-8%	28%	?	i	-28%	-1%
CCc1nc2ccc(C(=O)N3CCN(C(=O)c4ccco4)CC3)cn2c1N(C)Cc1ccc(OC)cc1	·	?	·	i	-3%	8%
CCOC(=O)Cn1cc([N+](=O)[O-])nc1[N+](=O)[O-]	-10%	?	-27%	i	11µM*	8%
Cc1ccc2c(c1)C(c1ccccc1)=NCC(=O)N2C	-3%	43%	9.2µM*	?	-40%	-18%
O=[N+]([O-])c1ccccc1-c1cc(-c2ccccc2)cc(-c2ccccc2)[n+]1Cc1ccccc1Cl	?	?	21µM*	?	-40%	?
COC(=O)C1=C(c2ccc(-c3ccccc3)c(F)c2)C[C@@H]2CC[C@H]1N2C(=O)NCC1CC1	?	?	13µM*	?	-45%	?
Cc1cccc(C(C)C)c1NC(=O)Cn1c(=O)oc2cc(S(=O)(=O)N3CCCC3)ccc21	-4%	·	-13%	·	-13%	·
C#C[C@]1(O)C=C[C@@H]2[C@@H]3CCC4=CC(=O)CC[C@@H]4[C@H]3CC[C@@]21CC	·	·	·	·	·	9%
CC(C)[C@H]1C(=O)O[C@H](C(C)C)C(=O)N(C)[C@@H](C(C)C)C(=O)O[C@H](C(C)C)C(=O)N(C)[C@@H](C(C)C)C(=O)O[C@H](C(C)C)C(=O)N1C	?	5.6µM*	3.7µM*	10µM*	-38%	7.9µM*
Cc1cccc2c1=NC(=O)/C(=C/c1c(O)[nH]c(=O)[nH]c1=O)C=2	1%	1%	-5%	i	-5%	-4%
O=C(NCc1ccc2c(c1)CCN2C(=O)c1ccccc1)Nc1cccc(C(F)(F)F)c1	-12%	2.8µM*	·	·	-10%	·
ClCCN(CCCl)c1ccc(/C=C/c2sc3ccccc3[n+]2CCCCI)cc1	·	?	·	·	-15%	·
O=[N+]([O-])c1cc(C(F)(F)F)c(Cl)c([N+](=O)[O-])c1Nc1ncc(C(F)(F)F)cc1Cl	·	1.8µM*	·	·	2.5µM*	·
C[C@H]1CC[C@@H]2[C@@H](C)[C@H]3C(CC4C5CC=C6CC(O[C@@H]7O[C@H](CO)C(O[C@@H]8O[C@@H](C)[C@H](O)[C@@H](O)[C@H]8O)[C@H](O)[C@H]7O[C@@H]7O[C@@H](C)[C@H](O)[C@@H](O)[C@H]7O)CC[C@]6(C)C5CC[C@@]43C)N2C1 (some centres not stated)	-30%	14µM*	?	·	20µM*	·
CCN(CC)C(=O)c1ccc(NC(=O)COc2ccc(-c3nn(C)c(=O)c4ccccc34)cc2)cc1	-7%	10µM*	?	i	-13%	?
CC(C)CNC(=O)c1c(N)n(Cc2ccco2)c2nc3ccccc3nc12	-21%	22µM*	?	·	-87%	?
COc1ccc(-n2nnnc2C(c2ccccc2OC(F)(F)F)N2CCC3(CC2)C(=O)NCN3c2ccccc2)cc1 (configuration not stated)	·	11µM*	·	·	-32%	?
COc1ccc(-c2nc(NC(=O)Cn3c(=O)oc4ccccc43)sc2C)cc1	-17%	-11%	18µM*	i	-22%	-19%
CCOc1ccc2nc(N=Nc3c(O)[nH]c(=S)[nH]c3=O)sc2c1	23µM*	10%	18%	·	5%	13%
O=C(CN1C(=O)CN=C(c2ccccc2)c2ccccc21)Nc1cccc(C(F)(F)F)c1	-20%	?	?	·	-82%	?
SMILES	A549 viability	TGFb SMAD3 inh	Nrf2 block	S2 tox	HepG2 tox	ATXN2 expr inh
CC(=O)[O][Hg][c]1ccccc1	·	·	·	4.5µM*	·	4.5µM*
CCOP(=O)(CCP(=O)(OCC)OCC)OCC.C[CH2][Sn]([Cl])([Cl])[CH2]C	16µM*	?	?	?	2%	19µM*
CCN(CC)c1ccc(NC(=O)c2cccc(C)c2)cc1S(=O)(=O)Nc1ccccc1OC	9%	-22%	?	i	-12%	-1%
CCOC(C(=O)OCCN(C)C)(c1ccccc1)c1ccccc1	·	·	·	i	·	-21%
Cc1ccc2c(c1)C(c1ccccc1)=NCC(=O)N2	-1%	8%	11%	i	4%	-10%
Cc1c(P(=S)(c2ccccc2)c2ccccc2)[n+]2ccccc2n1C/C=C/c1ccccc1	-18%	?	?	14µM*	20µM*	?
Cc1ccc(C)c(CN2C(=O)c3ccccc3S(=O)(=O)c3ccc(C(=O)N4CCCCCC4)cc32)c1	-28%	·	21µM*	·	-9%	·
Cc1c(N)nc([C@H](CC(N)=O)NC[C@@H](N)C(N)=O)nc1C(=O)N[C@H](C(=O)N[C@@H](C)[C@H](O)[C@@H](C)C(=O)N[C@@H](C(=O)NCCc1nc(-c2nc(C(=O)NCCC[S+](C)C)cs2)cs1)[C@@H](C)O)C(O[C@H]1O[C@H](CO)[C@H](O)[C@@H](O)[C@@H]1O[C@H]1O[C@H](CO)[C@@H](O)[C@H](OC(N)=O)[C@H]1O)c1cnc[nH]1 (some centres not stated)	·	·	·	·	·	14µM*
CC(=O)Nc1cc(-c2ccc(C(=O)NC3CC3)cc2)cn2c(-c3ccc(F)c(Cl)c3)cnc12	·	?	·	i	-7%	0%
Cc1ccc(/C=C/C2=NN(Cc3ccc(Cl)c(Cl)c3)C(=O)CC2)cc1	-1%	11µM*	·	i	-18%	-9%
COCCNC(=O)N1[C@H]2CC[C@@H]1C(C(=O)OC)=C(c1ccc(-c3ccccc3)c(F)c1)C2	-3%	?	18µM*	?	-14%	?
CCCC1=Nc2cc(C(=O)NCCCN(CC)CC)ccc2Sc2ccccc21	7%	?	?	?	-80%	32µM*
C[C@H]1CC[C@@H]2[C@@H](C)[C@H]3[C@H](C[C@H]4[C@@H]5CC=C6C[C@@H](O[C@@H]7O[C@H](CO)[C@H](O)[C@H](O[C@@H]8O[C@H](CO)[C@@H](O)[C@H](O)[C@H]8O)[C@H]7O[C@@H]7O[C@@H](C)[C@H](O)[C@@H](O)[C@H]7O)CC[C@]6(C)[C@H]5CC[C@]34C)N2C1	-18%	?	-22%	·	13µM*	?
NCC(=O)c1ccc(Cl)c(Cl)c1	·	?	·	·	-46%	·
